Screens deposited in PubChem by National Center for Advancing Translational Sciences (NCATS).
NPR1 antag: antagonists of human natriuretic peptide receptor Npr1 | HEK293 hNpr1 GloSensor cGMP, ANP-stimulated luminescence | 76,000 compounds, 1.6% hits | Potency, µM (series often up to 46.3 µM), inactives show at the highest dose activity change, negative = inhibition, hits mostly inhibitors | AID 1347048; calls by dose curve; also: nearly all actives have a fitted effect of over 60% in size
Target sequence (P16066 whole entry, looked up): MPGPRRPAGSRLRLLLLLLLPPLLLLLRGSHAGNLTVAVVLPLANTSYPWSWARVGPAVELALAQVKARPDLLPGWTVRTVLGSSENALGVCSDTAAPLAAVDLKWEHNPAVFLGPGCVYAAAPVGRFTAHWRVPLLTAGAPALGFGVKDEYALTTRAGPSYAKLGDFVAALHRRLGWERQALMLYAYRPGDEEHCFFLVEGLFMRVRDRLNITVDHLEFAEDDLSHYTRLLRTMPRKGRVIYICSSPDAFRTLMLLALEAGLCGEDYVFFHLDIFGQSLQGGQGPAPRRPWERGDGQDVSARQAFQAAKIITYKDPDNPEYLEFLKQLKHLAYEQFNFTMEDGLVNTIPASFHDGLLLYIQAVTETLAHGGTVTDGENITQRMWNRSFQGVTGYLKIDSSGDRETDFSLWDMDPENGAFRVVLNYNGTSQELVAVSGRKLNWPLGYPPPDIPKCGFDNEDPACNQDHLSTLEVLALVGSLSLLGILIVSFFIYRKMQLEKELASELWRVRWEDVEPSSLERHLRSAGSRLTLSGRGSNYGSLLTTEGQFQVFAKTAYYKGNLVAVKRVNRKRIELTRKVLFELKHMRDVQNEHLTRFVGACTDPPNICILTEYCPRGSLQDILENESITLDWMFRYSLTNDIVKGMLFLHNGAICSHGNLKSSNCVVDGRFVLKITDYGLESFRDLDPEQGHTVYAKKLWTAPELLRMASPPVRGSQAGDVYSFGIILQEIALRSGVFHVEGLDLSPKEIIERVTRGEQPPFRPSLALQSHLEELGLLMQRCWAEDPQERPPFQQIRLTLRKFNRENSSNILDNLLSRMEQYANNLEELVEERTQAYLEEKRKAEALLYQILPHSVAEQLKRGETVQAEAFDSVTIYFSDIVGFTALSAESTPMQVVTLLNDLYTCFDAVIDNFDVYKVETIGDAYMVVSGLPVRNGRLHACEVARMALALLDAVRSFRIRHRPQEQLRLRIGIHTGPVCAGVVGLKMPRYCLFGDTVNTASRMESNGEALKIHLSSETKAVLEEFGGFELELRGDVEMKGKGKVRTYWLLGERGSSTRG
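HEK293 cells stably expressing human Npr1 and cGMP GloSensor pGS-40F, loaded 2 h with 2% GloSensor reagent, given compound 30 min at room temperature. Luminescence read before and 20 min after 0.1 nM hNppA.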
Luciferase inh: blocks purified firefly luciferase enzyme activity. Potency, µM (series often up to 115 µM), most hits filed as inhibitors. purified P. pyralis luciferase, luminescence, biochemical. 76,000 compounds, 2.5% hits. P08659; also: nearly all actives have a fitted effect of over 65% in size
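Inhibitors were tested against purified firefly luciferase in a biochemical, low-substrate format (both substrates at 10uM) and luminescence measured with a CCD imager.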
HEK293 tox: cytotoxic compounds in HEK 293 cells | HEK 293 viability, ATP luminescence (CellTiter-Glo), 48-72 h | Potency, µM (doses to about 115 µM), for inactives: at the top dose activity change, negative = cytotoxicity, hits mostly inhibitors | 94,000 compounds, 6.6% hits; also: nearly all actives have a fitted effect of over 60% in size
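CellTiter-Glo luminescence (cellular ATP) was read after 48 or 72 hr of compound exposure at 37 degree Celsius. Cells were HEK 293 plated at 250 cells/well.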
3T3 cytotox: cytotoxic compounds in NIH 3T3 cells; NIH 3T3 viability, CellTiter-Glo ATP luminescence, 48-72 h; Potency, µM (titrated, usually from 96.7 µM), for the others: top-dose activity change, negative = cytotoxicity, actives largely listed as inhibitors; 94,000 compounds, 4.3% hits; AID 1345082; also: nearly all actives have a fitted effect of over 55% in size
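Cells were seeded at 400 per well, treated with pin-transferred compound, and kept 48 or 72 hr at 37 °C before CellTiter-Glo addition and luminescence imaging of cellular ATP.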
GPT2 inhibitor: GPT2 alanine aminotransferase inhibition; Q8TD30; Recombinant GPT2, coupled pyruvate oxidase/HRP Amplex Red fluorescence; 100,000 compounds, 0.25% hits; AID 1671188; Potency, µM (series often up to 57.7 µM), without a hit: at the highest dose activity change, negative = inhibition, most hits filed as inhibitors; also: nearly all actives have a fitted effect of over 60% in size
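Recombinant GPT2 (10ng/uL) with 250uM a-KG and 2mM L-alanine, 30 min at room temperature, in HEPES pH 7.5 buffer. Pyruvate detected by pyruvate oxidase/HRP/Amplex Red fluorescence after 30 min in the dark; AOA (50uM) as positive control.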
Numbers without * were called inactive; i = inactive; ? = inconclusive; . = not tested or not shown; ! = repeats disagree; [ ] = another dose, or the depositor's remark. An excerpt weighted towards active compounds, which were near 10% of everything screened. Unless noted, calls follow the shape of the dose curve; as a rule, active = well fitted curve in the direction sought with a large enough effect; inconclusive = small, poorly fitted or top-dose-only effect, or another doubt; inactive = no such curve, though single readings can be large; an effect the other way counts as inactive or inconclusive. % is scaled to controls: 0 for no effect and ±100 for the full control effect; potency is read from the fitted curve at half-maximal effect.

SMILES | NPR1 antag | Luciferase inh | HEK293 tox | 3T3 cytotox | GPT2 inhibitor
COCc1ccc2c(c1)c(OC(C)(C)C(=O)N1CCOCC1)nn2Cc1cccnc1 | 2%[70.6 µM] | i | -9%[172 µM] | 32µM* | 2%[88.5 µM]
O=C(N[C@H](Cc1ccccc1)C(=O)O)c1sc2cc(F)ccc2c1Cl | . | . | . | . | 1%
COc1cc(C(=O)N2CCN(c3cc(-c4ccc(Cl)cc4)[nH]n3)CC2)cc(OC)c1OC | ? | i | ? | 25µM* | i
O=C(NCc1cccc(Cl)c1)c1ccc2oc(-c3ccncc3)nc2c1 | . | . | ? | -29% | i
CCN1c2cc(C(=O)Nc3ccccc3)ccc2C(=O)N2CCCCC21 (centres undefined) | 0% | ? | ? | ? | 1%
CSCC(=O)N[C@H]1CCN2C(=O)N(c3ccc(C(C)C)cc3)C(=O)[C@@H]2C1 | -1%[70.6 µM] | 32µM* | -12%[172 µM] | -29%[174 µM] | 2%[88.5 µM]
C#CCNC(=O)C1CCCN1Cc1ccc(-c2cncnc2)cc1 (centres undefined) | . | . | -18%[172 µM] | -13%[138 µM] | i
COc1ccccc1C(=O)Nc1cccc(NC(=O)c2cccc(C)c2)c1 | . | . | . | . | 1%
O=C(NCc1ccccc1)c1cn(C2CN(C(=O)c3cccs3)C2)nn1 | . | . | -7% | -16% | i
CC(=O)N1CCC(CC(=O)N2CC(c3nc(CCOc4cccc(C)c4)no3)C2)CC1 | . | . | ? | -17% | i
Cc1ccc(-c2cc(C(=O)NCc3cccc(Cl)c3)c3cnn(C)c3n2)c(C)c1 | . | . | 32µM* | ? | i
CCCCNC(=O)CC(c1cccc(OC)c1)c1c[nH]c2ccccc12 (centres undefined) | -7% | i | 79µM* | ? | i
O=C(CCC1CCN(C(=O)c2ccccc2)CC1)N1CCC(Cc2ccccc2)CC1 | -28% | i | ? | ? | -5%
CN1CC2(CCN(Cc3ccccc3C#N)CC2)CC1C(=O)N1CCOCC1 (centres undefined) | 2% | i | -2% | -17% | i
Cc1nn(CCC#N)c(C)c1[C@@H]1C=C[C@@H](NC(=O)NCc2ccccc2)C1 | 1%[70.6 µM] | i | -7%[172 µM] | -27%[174 µM] | -10%[88.5 µM]
Cc1ccc(Nc2ccnc(N3CCCC3C(=O)NCc3ccc(F)cc3)n2)cc1 (centres undefined) | . | . | ? | ? | i
O=C(NC1CC1)c1cc(C2CC2)nc2c1c(C1CCCN1)nn2-c1ccccc1 (centres undefined) | . | . | 79µM* | 32µM* | i
Cc1cn2nc(C(=O)N3CCC(NC(=O)C4(c5ccccc5)CC4)CC3)cc2c(=O)[nH]1 | -1% | i | 0% | -1% | i
O=C(NCc1nnc2cc(-c3nc(C4CC4)no3)ccn12)c1c(F)cccc1F | 2% | i | 35µM* | ? | i
O=c1n(CCN2CCCC(N[S+](=O)([O-])c3ccccc3)C2)nc2n1CCCC2 (centres undefined) | . | . | i | -13% | .
Cc1ccsc1C(=O)N1CCC2(CC1)CC(N(Cc1ccccc1)C1CC1)CCO2 (centres undefined) | -26% | i | 40µM* | ? | i
COc1ccc(NC(=O)N2Cc3[nH]cnc3C[C@H]2c2nc(-c3ccc(F)cc3)no2)cc1 | -30%[70.6 µM] | ? | ? | 50µM* | 0%[88.5 µM]
COc1ccc(-c2cc(N3CCCC(NC(=O)Cc4ccc(OC)c(OC)c4)C3)n[nH]2)cc1 (centres undefined) | ? | ? | 35µM* | ? | ?
COc1ccc(CN2CCNc3cc(-c4ccnc(C)c4)ncc3C2)cc1 | -3%[70.6 µM] | ? | 89µM* | ? | 4%[88.5 µM]
Cc1cnc(-c2ccccc2)n1C1CCCN(C(=O)COc2ccc(F)cc2)C1 (centres undefined) | -3% | i | ? | -18% | -4%
SMILES | NPR1 antag | Luciferase inh | HEK293 tox | 3T3 cytotox | GPT2 inhibitor
O=C(NCc1ccc(Cl)cc1)c1cc2cccnn2n1 | 0%[70.6 µM] | 45µM* | ? | ? | 4%[88.5 µM]
COc1ccc(Nc2ccnc(N3CCC(NC(=O)c4cccc(Cl)c4)CC3)n2)cc1 | . | . | 14µM* | 28µM* | ?
Fc1ccc(CNC2(Cc3cc(-c4ccccc4)on3)COC2)cc1 | ? | i | 89µM* | -14%[174 µM] | -9%[88.5 µM]
O=C(c1nc2cccnc2n(C2CCCC2)c1=O)N1CCOCC1 | . | . | -4% | -19% | -1%
O=C(c1ccc(F)cc1)N1CCn2c(nn(-c3ccc([N+](=O)[O-])cc3)c2=O)C1 | 0% | i | i | -15% | ?
O=C(C1CCCC1)N1CCN(Cc2ccccc2-c2cccnc2)CC1 | . | . | 50µM* | ? | -4%
O=C(c1cccc(Cl)c1)N1CCc2nc(-c3ccccc3)nc(-c3ccc(Cl)cc3)c2C1 | -11% | i | 28µM* | ? | i
Cn1ccnc1-c1ccc(N2CCC(CO)(CCOc3ccccc3)CC2)nn1 | -19% | 40µM* | ? | ? | -25%
CC(=O)N1CC2(CCCN(Cc3cc4ccccc4[nH]3)C2)Cc2ccccc21 (centres undefined) | . | . | ? | 25µM* | 4%
O=C(NCc1cccs1)c1ccc2nnc(-c3ccc(Cl)cc3)n2c1 | . | . | ? | ? | 3%
COc1cccc(CN2Cc3nc(-c4ccc(F)cc4)ccc3OCC2=O)c1 | -22%[70.6 µM] | i | ? | 79µM* | -2%[88.5 µM]
CC(C)C(=O)NC1CCN(c2ccc3nnc(-c4ccccc4)n3n2)C1 (centres undefined) | . | . | -20% | -18% | .
O=C(O)CCn1ncc2cc(OCC3CCN(C(=O)COc4ccccc4)CC3)ccc21 | 1%[70.6 µM] | i | 4%[172 µM] | 28µM* | 4%[88.5 µM]
COc1ccc(C(=O)N2CCCn3nc(C)c(-c4ccccc4-c4ccccc4)c32)cc1 | -22%[70.6 µM] | i | 35µM* | ? | -30%[88.5 µM]
COc1cccc(OCc2nc3c(n2Cc2ccccc2)C(=O)N(C)CCN3)c1 | -11%[70.6 µM] | i | ? | -25%[138 µM] | i
